Records with an inconclusive call do not appear. Active and inactive are the calls of the source. Unless noted, the call rests on the fitted dose curve; in most records, active means well fitted curve in the direction sought with a large enough effect; inconclusive means small, poorly fitted or top-dose-only effect, or another doubt; inactive means no such curve, though single readings can be large; an effect the other way counts as inactive or inconclusive.
Columns and labels:
[1] = qHTS assay for small molecule activators of the nuclear factor-kappa B (NF-kB) signaling pathway (AID 651749; active means well fitted activation curve with a large enough effect in the signal ratio; the % refers to the signal ratio; further: % of control where 0% means no effect); conditions: NF-kB-bla ME-180 cells, beta-lactamase FRET ratio, 16 h; hits give high values
Summary of the method: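 NF-kB-bla ME-180 cells carrying a beta-lactamase reporter under an NF-kB response element, 2,000 cells/well, exposed to compound for 16 hr at 37C; FRET-based beta-lactamase fluorescence read-out of pathway activation.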

[2] = molecular target: Tumor necrosis factor (Homo sapiens) (UniProt P01375); test: qHTS assay to identify small molecules that stimulate Tumor Necrosis Factor-alpha (TNF-alpha) secretion (AID 651757; active means well fitted curve in the direction sought with a large enough effect in the signal ratio; the % refers to the signal ratio; further: 0% is about no effect); conditions: Human cells, HTRF 665/615 ratio; series mostly up to 92.2 µM
Summary of the method: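 Read-out is HTRF, a TR-FRET sandwich of cryptate- and XL665-labeled anti-TNF-alpha antibodies detecting cytokine secreted by THP-1 cells. Cells had been incubated with test compounds at 37 C for 17 hrs beforehand.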

[3] = qHTS assay for environmental chemicals that activate the Aryl hydrocarbon Receptor (AhR) signaling pathway (AID 651777); conditions: 1A2-DRE human hepatoma cells, luciferase, 24 h; hits give high values; further: % of control where 0% means no effect; nearly all actives have a fitted effect of over 15% in size
Summary of the method: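 Stable CYP1A2 promoter/DRE-luciferase human hepatoma line treated 24 hr; One-Glo luminescence, 30 min RT.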

[4] = molecular target: Peroxisome proliferator-activated receptor alpha (Homo sapiens) (UniProt Q07869); test: qHTS assay for small molecule agonists of the peroxisome proliferator-activated receptor alpha (PPARalpha) signaling pathway (AID 651778); conditions: PathHunter PPARalpha complementation, chemiluminescence, 6 h; hits give high values; further: % of control where 0% means no effect
Summary of the method: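 Enzyme-fragment complementation assay in which ligand-bound PPARalpha translocates and forms an active enzyme that generates chemiluminescence. Cells were plated overnight, exposed to compound for 6 hr at 37 C, and then given detection reagent for 60 min at room temperature.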

[5] = molecular target: Nuclear receptor ROR-gamma (Homo sapiens) (UniProt P51449); test: qHTS assay for small molecule antagonists of the retinoid-related orphan receptor gamma (ROR-gamma) signaling pathway (AID 651802); conditions: ROR-gamma antagonist cell reporter assay; series mostly up to 92.2 µM;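 further: luciferase reporter luminescence driven by ROR response element; on the % scale 0 is the no-effect control and ±100 the full control effect; nearly all actives have a fitted effect of over 60% in size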
Summary of the method: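 CHO, TET-inducible ROR + RORE-LUC reporter, 1536-well qHTS. Compound pinned, doxycycline added, 16hr 37C/5% CO2. ONE-Glo, 30 min RT, luminescence; signal drop scored as antagonism.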

[6] = molecular target: Arylsulfatase A (Homo sapiens) (UniProt P15289); test: qHTS screen for enhancers of Arylsulfatase A (ASA1): LOPAC Validation Assay (AID 720538); conditions: ASA enzyme activity, LOPAC qHTS enhancer assay; series mostly up to 57.5 µM; further: 0% is about no effect
Summary of the method: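 Enhancer assay in patient-derived MLD fibroblasts carrying ASA-I179S: 48 h compound exposure at 37 C, then 14 h room-temperature pNCS turnover (0.5 mM final) in lysis buffer. Read by fluorescence at 525/598 nm after NaOH stop.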

[7] = qHTS for compounds that reverse cellular toxicity of Amyloid beta (A-beta) peptide in yeast: LOPAC Validation Assay (AID 720559); conditions: yeast expressing A-beta; series mostly up to 46.1 µM;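 further: plate controls were DMSO for no effect and equimolar ferric chloride plus clioquinol rescue for full effect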
Summary of the method: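 Rescue of A-beta toxicity was scored as yeast growth by 600 nm absorbance after 48 hr at 30 C with compound. Normalization used DMSO (negative) and equimolar ferric chloride plus clioquinol (positive).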

[8] = qHTS for Activators of Parkin Expression: LOPAC Validation Assay (NLuc Reporter) (AID 720572;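 further: 0% = DMSO and 100% = positive control compound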); conditions: Parkin promoter NanoLuc reporter cells, luminescence; series mostly up to 46.1 µM
Summary of the method: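 Neuronal cells with a Parkin promoter-driven FLuc/NLuc coincidence reporter were treated 24 h at 37 C in 7-point dose response (LOPAC). NLuc luminescence read after FLuc; signals normalized to DMSO and positive control (100%).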

[9] = qHTS for Activators of Parkin Expression: LOPAC Validation Assay (FLuc Reporter) (AID 720573;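 further: 0% = DMSO and 100% = positive control compounds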); conditions: Cell line, PRKN promoter firefly luciferase reporter, vehicle wells = 0, positive control = 100%; series mostly up to 46.1 µM
Summary of the method: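 FLuc signal from Parkin-promoter coincidence reporter neuronal cells, normalized to DMSO and positive control (100%). Cells (1,500/well) pre-incubated 24 h, then exposed to LOPAC compounds in 7-point dose response for 24 h at 37 C, 5% CO2.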

[10] = qHTS assay for small molecule agonists of the antioxidant response element (ARE) signaling pathway measured by Nrf2-dependant transcriptional activity (AID 720636; active means well fitted curve in the direction sought with a large enough effect in the repeat runs; an effect the other way counts as inactive or inconclusive;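 further: HepG2 cells with an ARE-driven luciferase reporter; % of control where 0% means no effect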); conditions: ARE-luc HepG2, Nrf2 luciferase reporter, 16 h; series mostly up to 92.4 µM
Summary of the method: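 Reporter gene assay, HepG2 ARE-luc: 16 hr compound, 37 C, 5% CO2; read-out luciferase luminescence.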

[11] = qHTS assay for small molecule antagonists of the retinoid-related orphan receptor gamma (ROR-gamma) signaling pathway - cell viability counter screen (AID 720652; active means well fitted curve in the direction sought with a large enough effect in the repeat runs; an effect the other way counts as inactive or inconclusive;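 further: compound exposure lasted 16 hr before ATP read; on the % scale 0 is the no-effect control and ±100 the full control effect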); conditions: RORgamma reporter cell line viability counter screen; series mostly up to 92.2 µM
Summary of the method: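 Luminescence from CellTiter-Glo after 30 min at room temperature reported cellular ATP as the cytotoxicity measure. Cells were the CHO reporter line with doxycycline-induced ROR-gamma expression, exposed to compound for 16 hr at 37 C.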

[12] = qHTS assay for small molecule agonists of the antioxidant response element (ARE) signaling pathway measured by Nrf2-dependant transcriptional activity - cell viability counter screen (AID 720653; active means well fitted curve in the direction sought with a large enough effect in the repeat runs; an effect the other way counts as inactive or inconclusive; further: on the % scale 0 is the no-effect control and ±100 the full control effect); conditions: ARE-bla HepG2 viability, CellTiter-Glo ATP luminescence, 16 h; hits give low values
Summary of the method: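 ARE-bla HepG2 cells treated with compounds for 16 h at 37C; this counter screen measures viability as intracellular ATP by CellTiter-Glo luminescence after 30 min at room temperature.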

[13] = molecular target: T1, Hexokinase-4 (Homo sapiens) + Glucokinase regulatory protein (Homo sapiens) (UniProt P35557+Q14397); test: qHTS assay for inhibitors of recombinant human GCK-GKRP interaction: Diaphorase-coupled assay (AID 743205); conditions: G6PDH/diaphorase resorufin fluorescence; series mostly up to 57.5 µM
Summary of the method: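 A kinetic fluorescence read (Ex 525/Em 590 nm, every minute for 30 minutes) tracked resorufin from a G6PDH-diaphorase coupled GCK reaction. It contained 10 nM GST-GCK, 10 nM FLAG-GKRP, 5 mM glucose, 0.4 mM ATP in Hepes pH 7.6. Normalized to with/without-enzyme DMSO controls.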

[14] = molecular target: T1, Hexokinase-4 (Homo sapiens) + Glucokinase regulatory protein (Homo sapiens); test: qHTS assay for inhibitors of recombinant human GCK-GKRP interaction: ADP-Glo assay (AID 743206); conditions: ADP-Glo luminescence, 60 min, 0% = vehicle-only wells with enzyme present; series mostly up to 76.9 µM;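 further: plate controls were DMSO plus enzyme for no effect and no enzyme for full effect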
Summary of the method: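 GST-GCK and FLAG-GKRP (15 nM each in the dispensed mix, with 2 uM S6P) react with 0.4 mM ATP and 5 mM glucose (final) in Hepes pH 7.6 for 60 min at room temperature. ADP is measured by ADP-Glo luminescence.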

[15] = molecular target: T1, Hexokinase-4 (Homo sapiens) + Glucokinase regulatory protein (Homo sapiens); test: qHTS assay for inhibitors of recombinant human GCK-GKRP interaction: HTRF assay (AID 743207); conditions: recombinant GCK-GKRP HTRF binding, 60 min, with sorbitol-6-phosphate; series mostly up to 57.5 µM;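 further: 0% = DMSO with GCK present and -100% = DMSO wells lacking GCK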
Summary of the method: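 After 60 min equilibration at room temperature with anti-FLAG XL665 and anti-GST antibodies, FRET ratio (665/615 nm, excitation 320 nm) was read. Proteins: GST-GCK and FLAG-GKRP, each 5 nM, plus 2 uM S6P, pH 7.1 buffer; GCK-free wells define minimum signal.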

[16] = molecular target: Tyrosine-protein kinase Yes (Homo sapiens) (UniProt P07947); test: qHTS for small molecule inhibitors of Yes1 kinase: Primary Screen (AID 686947); conditions: Yes1 kinase biochemical qHTS inhibition; series mostly up to 76.9 µM; further: nearly all actives have a fitted effect of over 60% in size; further: potency means the concentration at half of the fitted maximal effect
Summary of the method: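 Yes1 (4 nM) preincubated 20 min with compound, then 60 min room-temperature reaction with 0.1 mM ATP and 0.3 mg/mL poly(E4Y) in pH 7.5 Tris, 10 mM MgCl2. ADP measured by ADP-Glo luminescence, normalised to enzyme/no-enzyme controls.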

[17] = qHTS for small molecule inhibitors of Yes1 kinase: Counter Assay (AID 686950); conditions: series mostly up to 76.9 µM;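 further: no kinase present so only ADP-Glo detection of a fixed ADP amount is tested; luminescence from ADP-Glo reporting ADP in a fixed ATP and ADP mixture; 0% = DMSO wells with ATP plus ADP and -100% = ATP-only wells without ADP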
Summary of the method: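 Enzyme-free detection counter-screen: compounds preincubated 20 min in buffer, then 0.08 mM ATP plus 0.02 mM ADP added for 60 min at room temperature; ADP-Glo luminescence. Buffer 50 mM Tris pH 7.5, 10 mM MgCl2, 150 mM NaCl; normalized to ATP+ADP and ATP-only controls.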

Chain of Tyrosine-protein kinase Yes (Homo sapiens) (P07947 whole entry, looked up): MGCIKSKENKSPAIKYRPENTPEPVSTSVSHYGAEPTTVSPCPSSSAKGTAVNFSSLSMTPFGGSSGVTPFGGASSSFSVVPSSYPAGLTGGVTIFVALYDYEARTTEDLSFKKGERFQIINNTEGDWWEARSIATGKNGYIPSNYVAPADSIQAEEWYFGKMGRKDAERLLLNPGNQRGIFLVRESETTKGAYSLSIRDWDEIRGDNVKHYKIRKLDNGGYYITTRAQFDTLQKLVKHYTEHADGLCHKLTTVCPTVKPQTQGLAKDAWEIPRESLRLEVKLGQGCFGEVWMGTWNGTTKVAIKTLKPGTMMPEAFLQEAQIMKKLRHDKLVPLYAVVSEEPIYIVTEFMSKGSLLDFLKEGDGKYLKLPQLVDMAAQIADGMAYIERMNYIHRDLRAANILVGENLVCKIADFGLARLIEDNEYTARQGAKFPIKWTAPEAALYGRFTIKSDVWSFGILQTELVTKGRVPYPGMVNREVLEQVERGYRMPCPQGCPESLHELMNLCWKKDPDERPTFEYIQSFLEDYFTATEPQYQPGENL
Chain of Arylsulfatase A (Homo sapiens) (P15289 whole entry, looked up): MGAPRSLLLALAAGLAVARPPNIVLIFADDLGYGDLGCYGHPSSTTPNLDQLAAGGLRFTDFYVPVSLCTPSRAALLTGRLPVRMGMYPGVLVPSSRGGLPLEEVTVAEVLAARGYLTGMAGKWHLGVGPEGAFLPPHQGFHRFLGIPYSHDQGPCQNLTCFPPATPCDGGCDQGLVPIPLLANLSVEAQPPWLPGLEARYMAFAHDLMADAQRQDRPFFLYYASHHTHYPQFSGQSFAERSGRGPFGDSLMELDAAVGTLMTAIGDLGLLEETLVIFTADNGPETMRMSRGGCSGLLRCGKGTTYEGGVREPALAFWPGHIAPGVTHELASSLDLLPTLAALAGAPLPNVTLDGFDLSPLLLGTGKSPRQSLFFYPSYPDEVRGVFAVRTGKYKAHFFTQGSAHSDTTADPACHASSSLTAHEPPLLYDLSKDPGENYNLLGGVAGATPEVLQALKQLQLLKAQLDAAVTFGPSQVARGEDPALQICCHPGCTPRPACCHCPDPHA
T1 sequence (P35557 whole entry, looked up): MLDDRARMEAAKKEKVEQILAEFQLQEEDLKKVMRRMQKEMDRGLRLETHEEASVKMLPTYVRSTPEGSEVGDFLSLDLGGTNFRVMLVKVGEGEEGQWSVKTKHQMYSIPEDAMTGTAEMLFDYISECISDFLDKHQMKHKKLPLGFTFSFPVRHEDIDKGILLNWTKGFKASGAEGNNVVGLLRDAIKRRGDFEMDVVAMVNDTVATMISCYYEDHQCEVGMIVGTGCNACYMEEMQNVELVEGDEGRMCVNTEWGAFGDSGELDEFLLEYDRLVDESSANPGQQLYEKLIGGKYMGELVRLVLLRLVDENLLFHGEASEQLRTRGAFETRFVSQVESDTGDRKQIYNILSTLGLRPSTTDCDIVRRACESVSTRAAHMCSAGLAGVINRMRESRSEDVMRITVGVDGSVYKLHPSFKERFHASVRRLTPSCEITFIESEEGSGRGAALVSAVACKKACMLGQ
T1 sequence (Q14397 whole entry, looked up): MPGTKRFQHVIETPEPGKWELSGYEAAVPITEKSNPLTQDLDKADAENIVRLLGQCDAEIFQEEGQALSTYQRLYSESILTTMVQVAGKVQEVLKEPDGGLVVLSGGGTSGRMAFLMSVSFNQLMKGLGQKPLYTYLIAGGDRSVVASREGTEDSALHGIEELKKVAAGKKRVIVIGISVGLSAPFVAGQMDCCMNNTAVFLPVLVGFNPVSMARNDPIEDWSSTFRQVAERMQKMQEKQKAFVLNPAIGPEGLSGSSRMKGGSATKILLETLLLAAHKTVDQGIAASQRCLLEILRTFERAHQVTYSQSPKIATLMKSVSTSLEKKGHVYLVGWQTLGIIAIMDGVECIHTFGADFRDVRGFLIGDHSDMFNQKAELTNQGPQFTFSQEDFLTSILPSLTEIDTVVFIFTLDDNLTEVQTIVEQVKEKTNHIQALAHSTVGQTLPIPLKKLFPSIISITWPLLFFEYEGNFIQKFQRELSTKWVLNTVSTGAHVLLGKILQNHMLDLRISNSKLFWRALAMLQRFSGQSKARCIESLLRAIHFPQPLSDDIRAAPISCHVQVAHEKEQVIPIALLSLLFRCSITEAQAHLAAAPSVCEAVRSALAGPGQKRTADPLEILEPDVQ
Chain of Peroxisome proliferator-activated receptor alpha (Homo sapiens) (Q07869 whole entry, looked up, the tested form may be a part): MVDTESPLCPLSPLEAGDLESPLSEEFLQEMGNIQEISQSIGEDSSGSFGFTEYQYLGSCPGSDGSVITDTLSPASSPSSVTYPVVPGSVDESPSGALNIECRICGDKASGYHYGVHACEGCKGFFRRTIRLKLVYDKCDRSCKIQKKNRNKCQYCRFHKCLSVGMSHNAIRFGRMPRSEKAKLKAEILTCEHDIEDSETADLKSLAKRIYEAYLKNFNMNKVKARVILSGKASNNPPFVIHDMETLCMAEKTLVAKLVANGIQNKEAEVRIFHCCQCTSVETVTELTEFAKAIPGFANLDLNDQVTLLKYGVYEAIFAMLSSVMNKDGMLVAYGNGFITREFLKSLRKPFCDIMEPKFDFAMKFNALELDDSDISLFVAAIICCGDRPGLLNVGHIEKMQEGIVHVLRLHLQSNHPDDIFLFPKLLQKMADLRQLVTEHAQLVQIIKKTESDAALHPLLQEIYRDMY
Chain of Tumor necrosis factor (Homo sapiens) (P01375 whole entry, looked up): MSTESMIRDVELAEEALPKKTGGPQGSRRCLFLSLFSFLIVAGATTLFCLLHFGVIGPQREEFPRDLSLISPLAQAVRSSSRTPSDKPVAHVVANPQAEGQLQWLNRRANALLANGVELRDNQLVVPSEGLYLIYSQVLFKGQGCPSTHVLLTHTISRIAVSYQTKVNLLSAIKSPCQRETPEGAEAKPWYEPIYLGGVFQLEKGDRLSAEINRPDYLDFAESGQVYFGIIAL
Chain of Nuclear receptor ROR-gamma (Homo sapiens) (P51449 whole entry, looked up): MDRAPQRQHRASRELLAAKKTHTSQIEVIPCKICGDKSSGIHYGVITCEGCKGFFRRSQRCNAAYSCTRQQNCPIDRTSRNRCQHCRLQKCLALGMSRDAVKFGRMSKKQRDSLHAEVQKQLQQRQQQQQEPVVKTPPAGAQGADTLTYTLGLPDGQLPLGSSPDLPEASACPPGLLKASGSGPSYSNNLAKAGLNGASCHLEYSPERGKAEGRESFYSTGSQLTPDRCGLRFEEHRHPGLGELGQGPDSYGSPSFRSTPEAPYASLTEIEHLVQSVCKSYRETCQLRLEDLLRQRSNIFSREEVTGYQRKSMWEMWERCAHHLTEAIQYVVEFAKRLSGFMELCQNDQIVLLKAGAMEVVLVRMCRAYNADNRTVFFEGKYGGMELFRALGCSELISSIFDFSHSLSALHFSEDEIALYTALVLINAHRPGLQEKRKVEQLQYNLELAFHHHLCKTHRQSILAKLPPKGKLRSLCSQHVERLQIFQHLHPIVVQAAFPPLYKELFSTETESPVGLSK

O=c1[nH]cnc2[nH]ncc12
inactive: activation [1] 1.17% | outcome [2] | activation [3] -0.722% | max response [4] -0.201% | outcome [5] | outcome [6] | outcome [7] | Potency [8] | outcome [9] | outcome [10] | outcome [11] | max response [12] -4.44% | outcome [13] | outcome [14] | outcome [15]

C[C@]12CCC(=O)C=C1CC[C@@H]1[C@@H]2[C@@H](O)C[C@@]2(C)[C@H]1CC[C@]2(O)C(=O)CO
inactive: activation [1] -2.01% | activation [3] -1.47% | max response [4] -0.295% | Potency [16] | outcome [17] | outcome [6] | outcome [7] | outcome [9] | outcome [10] | max response [12] -2.33% | outcome [13] | outcome [14]

CC(C)(Sc1ccc(CCN(CCCCC2CCCCC2)C(=O)NC2CCCCC2)cc1)C(=O)O
inactive: activation [1] 7.6% | activation [3] 0.388% | outcome [17] | outcome [6] | outcome [7] | outcome [9] | outcome [10] | max response [12] 1.89% | outcome [13] | outcome [14]

O=NN(CCCl)C(=O)NCCCl
inactive: activation [1] -1.3% | activation [3] 0.58% | max response [4] -2.23% | outcome [7] | outcome [9] | outcome [10] | max response [12] -0.208% | outcome [13] | outcome [14]

CCN(CCCO)CCCOc1ccc2c(Nc3cc(CC(=O)Nc4cccc(F)c4)[nH]n3)ncnc2c1
inactive: outcome [17]
active: Potency [16] 387 nM

CNC[C@H](O)c1cccc(O)c1
inactive: activation [1] -0.433% | activation [3] -0.659% | max response [4] -0.749% | outcome [6] | outcome [7] | outcome [9] | outcome [10] | max response [12] -6.42% | outcome [13] | outcome [14]

Cc1cccc(-c2nn(C(=S)Nc3ccccc3)cc2-c2ccnc3ccccc23)n1
active: Potency [16] 2440 nM
inactive: outcome [17]

OC[C@H](Cc1ccccc1)Nc1nc(Oc2ccc3c(c2)CCC3)nc2c1ncn2Cc1ccc(-c2ccccc2)cc1
inactive: Potency [16] | outcome [17]

CS(=O)(=O)Oc1ccc2c(NC(N)=O)c(C(=O)c3ccc(Cl)cc3Cl)oc2c1
inactive: Potency [16] | outcome [17]

Cc1cc(-c2nnc3n2CCCCC3)c(C)n1-c1ccc(F)cc1
active: Potency [16] 34500 nM
inactive: outcome [17]

Reference: PubChem BioAssay (NCATS)
